From PubChem BioAssay
Active and inactive are the calls of the source.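 Rule for the calls, unless noted: active = visually confirmed hit in the image check and inhibition above 20%; inconclusive = visually confirmed hit but inhibition not above 20%; inactive = no visual hit in the image check.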

Key:
[1] = inhibitors of TNFa-induced NFkB p65 translocation, primary screen, imaging, HUVEC, MLSMR starter and 10KST1 sets (AID 438;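 active = inhibition above 20% together with a positive visual image hit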;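 note: compound added about 3h40 before a 20 min TNFalpha stimulation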;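 for inhibition: signal is the nuclear over cytoplasmic p65 intensity ratio per well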); settings: HUVEC TNFa-induced p65 nuclear translocation; cell count: measured here: nuclei count (cytotoxicity indicator), at 2.08 µM; inhibition: at 2 µM, stronger effect = higher value, 0% TNFa-plus-vehicle, 100% no-TNFa wells
[2] = reduction of polyQ htt aggregates in cells – imaging, exon1htt(103Q)mCFP cells, high-content imaging, primary screen (AID 483;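 active = visual image review flags a hit and inhibition of aggregation exceeds 20%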;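 note: compound exposure lasted 3 days before fixation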;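 for nuclei count: percent of the per-plate median nuclei count of sample wells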); settings: exon1htt(103Q)mCFP cell line, aggregate imaging, at 2 µM; inhibition of aggregation: stronger effect = higher value; nuclei count: measured here: cell count, toxicity
[3] = endothelial E-selectin expression blockers – imaging, HUVEC, immunofluorescence, MLSMR starter and 10KST1 sets, primary screen (AID 487); settings: HUVEC TNFalpha-induced E-selectin immunofluorescence imaging, at 2 µM; inhibition: stronger effect = higher value; nuclei count: measured here: cell number, toxicity;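 for inhibition: signal is fraction of cell area covered by stained E-selectin grains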;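 for nuclei count: 100% = median nuclei count of all wells on the same plate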
[4] = target: Voltage-gated potassium channel subunit beta-2 (Rattus norvegicus) (UniProt P62483); assay: inhibitors of rat Kvbeta2 reductase activity – biochemical, NADPH fluorescence, primary screen (AID 622;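 active = fluorescence slope higher than the sample average by over 3 SD, cut at about -0.22 in these data, passing the limit was not always enough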;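 note: slope of raw intensity against log time taken from 70 to 1610 s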); settings: recombinant KvBeta, 4-cyanobenzaldehyde reduction, at 10 µM, stronger effect = higher value
[5] = target: Voltage-gated potassium channel subunit beta-2 (Rattus norvegicus) (UniProt P62483); assay: enhancers of rat Kvbeta2 NADPH turnover – biochemical, NADPH fluorescence, primary screen (AID 623;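 active = NADPH fluorescence slope more negative than the mean of all samples by about 3 SD, 99.7% confidence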;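 note: fluorescence intensity change per second fitted from 20 to 320 s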); settings: Recombinant KvBeta, NADPH fluorescence decrease slope, 10 min; at 10 µM; stronger effect = lower value
[6] = target: Alpha-2C adrenergic receptor (Homo sapiens) (UniProt P18825); assay: compounds altering alpha2C-coupled GIRK flux – cell-based, HEK293 alpha2C/GIRK1/2, thallium flux, primary screen (AID 624;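 active = fluorescence slope after compound addition differing from the mean of all screened samples at 99.7% confidence, in either direction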;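 note: slope of fluorescence ratio to pre-addition baseline per second over 15 to 24 s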); settings: thallium flux BTC fluorescence, at 10 µM, actives lie on both sides
[7] = blockers of RIG-like receptor reporter activation – cell-based, Sendai virus stimulus, luciferase, 10K MLSCN set, TLR/RLR signaling modifier project, primary screen (AID 602276;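 active = inhibition at or above 50% at 10 µM; inactive = inhibition below 50%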;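 note: firefly luciferase from ISG56 promoter only with Renilla not read in this screen; 0% = Sendai virus plus DMSO and 100% = medium plus DMSO without virus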); settings: HEK293 RL24 IRF3 luciferase reporter, at 10 µM, stronger effect = higher value
[8] = TLR3 IRF3 reporter activation blockers – cell-based, poly I:C stimulus, luciferase, 10K MLSCN set, primary screen (AID 602277;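 active = inhibition of the reporter signal at or above 50%; inactive = inhibition below 50%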); settings: HEK293-TLR3 RL24 IRF3 luciferase reporter, at 10 µM, stronger effect = higher value

Chain of Alpha-2C adrenergic receptor (Homo sapiens) (P18825 whole entry, looked up): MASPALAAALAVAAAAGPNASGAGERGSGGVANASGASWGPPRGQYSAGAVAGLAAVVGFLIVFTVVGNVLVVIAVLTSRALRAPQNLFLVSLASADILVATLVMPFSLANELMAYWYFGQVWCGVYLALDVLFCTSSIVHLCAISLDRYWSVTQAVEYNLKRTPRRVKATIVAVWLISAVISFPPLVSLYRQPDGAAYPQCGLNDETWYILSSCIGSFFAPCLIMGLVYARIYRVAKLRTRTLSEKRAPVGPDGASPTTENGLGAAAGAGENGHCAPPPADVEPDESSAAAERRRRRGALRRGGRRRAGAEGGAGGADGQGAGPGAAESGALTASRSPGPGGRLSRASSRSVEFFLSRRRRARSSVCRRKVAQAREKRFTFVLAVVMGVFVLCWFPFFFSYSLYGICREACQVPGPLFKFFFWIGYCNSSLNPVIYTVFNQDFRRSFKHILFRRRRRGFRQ
Chain of Voltage-gated potassium channel subunit beta-2 (Rattus norvegicus) (P62483 whole entry, looked up): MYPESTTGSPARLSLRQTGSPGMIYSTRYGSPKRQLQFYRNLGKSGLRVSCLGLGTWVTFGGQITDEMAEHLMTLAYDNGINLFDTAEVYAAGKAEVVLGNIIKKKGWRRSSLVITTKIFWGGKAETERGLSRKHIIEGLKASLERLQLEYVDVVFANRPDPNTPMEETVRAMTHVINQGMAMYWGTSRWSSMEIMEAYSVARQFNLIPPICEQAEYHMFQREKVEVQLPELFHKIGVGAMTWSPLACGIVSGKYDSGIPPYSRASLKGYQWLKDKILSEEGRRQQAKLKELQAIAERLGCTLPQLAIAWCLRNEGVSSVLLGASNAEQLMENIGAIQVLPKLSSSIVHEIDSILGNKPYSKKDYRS

Row | Structure (SMILES) | cell count [1] | inhibition [1] | inhibition of aggregation [2] | nuclei count [2] [%] | inhibition [3] | nuclei count [3] [%] | fluorescence slope [4] | NADPH fluorescence slope [5] | slope [6] | inhibition [7] | inhibition [8]
1 | O=C(NCc1ccco1)c1cnc2n(c1=O)CCS2 | 188 | 4.4% (inactive) | 5.7% (inactive) | 66.8 | 7.8% (inactive) | 93.2 | -0.419 (inactive) | -1.2e-05 (inactive) | 0.00633 (inactive) | 10% (inactive) | 2.98% (inactive)
2 | Cc1ccc(C)c2[nH]c(=O)c(CN(CCN3CCCC3)C(=O)Nc3cccc(Cl)c3)cc12 | 562 | -4.7% (inactive) | 13.8% (inactive) | 67.7 | -35.9% (inactive) | 94.3 | -0.544 (inactive) | -6.8e-05 (inactive) | 0.00448 (inactive) | -139% (inactive) | 78.9% (active)
3 | COc1cc(S(=O)(=O)N(C)C)ccc1F | 333 | -4.5% (inactive) | 5.9% (inactive) | 87.4 | -114% (inactive) | 116 | -0.413 (inactive) | -5e-05 (inactive) | 0.00561 (inactive) | 17.1% (inactive) | 9.1% (inactive)
4 | CC(C)OC(=O)c1cc(=O)[nH]c2ccccc12 | 267 | 14% (inactive) | 5.3% (inactive) | 94 | -4.6% (inactive) | 92.6 | -0.556 (inactive) | 3e-05 (inactive) | 0.00572 (inactive) | 12.2% (inactive) | 9.33% (inactive)
5 | COc1cc(OC)cc(-c2nc(N)n[nH]2)c1 | 455 | 3.7% (inactive) | 0% (inactive) | 105 | -33% (inactive) | 104 | -0.411 (inactive) | -5.5e-05 (inactive) | 0.00517 (inactive) | 10.7% (inactive) | 12% (inactive)
6 | CCC(C)(NC(=O)CNC(C)=O)C(=O)NC1CCCCC1 (stereo not drawn) | 610 | -15.7% (inactive) | -1.1% (inactive) | 122 | -24.9% (inactive) | 116 | -0.472 (inactive) | -0.000295 (inactive) | 0.00509 (inactive) | -6.71% (inactive) | -2.23% (inactive)
7 | O=C(CCN1C(=O)C2C3C=CC(C3)C2C1=O)NC1CCCc2ccccc21 (stereo not drawn) | 411 | 7.3% (inactive) | 4.3% (inactive) | 104 | -138% (inactive) | 104 | -0.441 (inactive) | -1.7e-05 (inactive) | 0.00567 (inactive) | 10.7% (inactive) | 30.7% (inactive)
8 | CCOc1ccc2[nH]c(=O)c(C(c3nnnn3Cc3ccco3)N3CCC(C)CC3)cc2c1 (stereo not drawn) | 218 | 0.8% (inactive) | 13.4% (inactive) | 97.1 | -65.3% (inactive) | 82.3 | -0.539 (inactive) | -2.2e-05 (inactive) | 0.00417 (inactive) | 13% (inactive) | 20.5% (inactive)
9 | Cc1ccc(S(=O)(=O)N(CC(=O)NCc2ccco2)Cc2ccccc2F)cc1 | 308 | 2.4% (inactive) | 14% (inactive) | 92.3 | -3.2% (inactive) | 103 | -0.524 (inactive) | 1.7e-06 (inactive) | 0.00527 (inactive) | 8.9% (inactive) | 11.9% (inactive)
10 | O=C(Nc1ccc2snnc2c1)N1CCN(c2ccccc2)CC1 | 454 | 1.6% (inactive) | 0.7% (inactive) | 101 | 0.3% (inactive) | 117 | -0.425 (inactive) | 7.2e-06 (inactive) | 0.00518 (inactive) | 4.94% (inactive) | -57.8% (inactive)
11 | COc1ccc(C2CC(=O)C3=C(C2)Nc2ccccc2N(C(=O)C2CC2)C3c2cccnc2)cc1OC (stereo not drawn) | 683 | -10.9% (inactive) | -43.4% (inactive) | 87.2 | 0.8% (inactive) | 98.6 | -0.367 (inactive) | 7.5e-06 (inactive) | 0.00392 (inactive) | 10.6% (inactive) | 17.6% (inactive)
12 | O=C(CN(CCc1ccccc1)C(=O)CNS(=O)(=O)c1ccccc1)NCC1CCCO1 (stereo not drawn) | 322 | 11.7% (inactive) | -13.1% (inactive) | 99.8 | -46.7% (inactive) | 109 | -0.481 (inactive) | 2e-05 (inactive) | 0.0066 (inactive) | -8.2% (inactive) | 13.9% (inactive)
13 | O=c1c[n+]([O-])c2ccccc2n1OCc1c(F)cccc1F | 744 | -6% (inactive) | -13.7% (inactive) | 87.6 | -236% (inactive) | 110 | -0.425 (inactive) | -2.4e-05 (inactive) | 0.00594 (inactive) | 18% (inactive) | 24.8% (inactive)
14 | COc1ccc(CCn2c(C)cc(C(=O)CSc3nnnn3C)c2C)cc1 | 441 | -1.5% (inactive) | -14.4% (inactive) | 131 | -45.2% (inactive) | 110 | -0.412 (inactive) | 4.6e-05 (inactive) | 0.00361 (inactive) | 0.703% (inactive) | -19.8% (inactive)
15 | CCOc1cccc(-c2nnc3sc(COc4ccc(OC)cc4)nn23)c1 | 534 | 7.7% (inactive) | -2.2% (inactive) | 95.7 | -93.7% (inactive) | 118 | -0.433 (inactive) | -3.1e-05 (inactive) | 0.00731 (inactive) | 7.6% (inactive) | 17.6% (inactive)
16 | COc1ccc(-n2c(Cc3cccn3C)nnc2SCC(=O)Nc2cccc(OC)c2)cc1 | 545 | 0.5% (inactive) | 5.4% (inactive) | 93.7 | -28.8% (inactive) | 90.2 | -0.632 (inactive) | 2.3e-05 (inactive) | 0.00546 (inactive) | -1.72% (inactive) | 5.53% (inactive)
17 | Cc1ccccc1NC(=O)Cc1nnc(SCC(=O)N2CCN(c3ccccc3)CC2)n1C | 483 | -5.3% (inactive) | 2.3% (inactive) | 99.9 | 8.9% (inactive) | 131 | -0.402 (inactive) | -5.5e-05 (inactive) | 0.00281 (inactive) | 11.9% (inactive) | 29.5% (inactive)
18 | O=C1CC(c2ccccc2)Cc2nc(N3CCc4ccccc43)ncc21 (stereo not drawn) | 403 | 1.2% (inactive) | -14.1% (inactive) | 95.7 | -134% (inactive) | 183 | -0.0564 (inactive) | -1.7e-05 (inactive) | 0.00498 (inactive) | 9.74% (inactive) | 2.35% (inactive)
19 | c1ccc(-c2cc(N3CCCCC3)ncn2)cc1 | 327 | 0.7% (inactive) | -3.9% (inactive) | 101 | -109% (inactive) | 112 | -0.485 (inactive) | -4.6e-05 (inactive) | 0.00423 (inactive) | -37.6% (inactive) | -113% (inactive)
20 | CN(c1ccc(OCc2nnc(-c3ccccc3)o2)cc1)S(=O)(=O)c1ccccc1 | 587 | 10.1% (inactive) | 13.2% (inactive) | 95 | 21.6% (inactive) | 82 | -0.335 (inactive) | -5.4e-05 (inactive) | 0.00414 (inactive) | 11.5% (inactive) | -5.42% (inactive)
21 | CCCn1c(SCC(=O)Nc2ccccc2C(=O)OCC)nc2c1c(=O)n(C)c(=O)n2C | 225 | -9.1% (inactive) | -9.7% (inactive) | 95.2 | -4.8% (inactive) | 77.3 | -0.402 (inactive) | -3.8e-05 (inactive) | 0.00524 (inactive) | 4.88% (inactive) | 5.62% (inactive)
22 | COC(=O)n1c(=S)oc2cc(Cl)ccc21 | 673 | 8.2% (inactive) | -25.1% (inactive) | 106 | 16.4% (inactive) | 93 | -0.638 (inactive) | 1.8e-05 (inactive) | 0.0107 (inactive) | 16.6% (inactive) | 31.1% (inactive)
23 | Nn1c(Cc2ccccc2F)nnc1SCC(=O)N1CC(=O)Nc2ccccc21 | 324 | 20.7% (inactive) | 11.9% (inactive) | 107 | -11.5% (inactive) | 105 | -0.39 (inactive) | 6.9e-08 (inactive) | 0.00403 (inactive) | 11.5% (inactive) | 36.8% (inactive)
24 | O=C(Nc1ccc2c(c1)nc1n2CCN(Cc2ccccc2)C1)c1cccs1 | 420 | -13.3% (inactive) | 6.4% (inactive) | 89.3 | 11.1% (inactive) | 73.9 | -0.461 (inactive) | -0.000271 (inactive) | 0.00505 (inactive) | -17.8% (inactive) | -84.2% (inactive)
25 | CCOc1ccc(CNc2ccc3c(c2)ncn3C)cc1 | 174 | -3% (inactive) | -8.8% (inactive) | 72.5 | 4.7% (inactive) | 90.2 | -0.435 (inactive) | -1.3e-05 (inactive) | 0.00471 (inactive) | -27.2% (inactive) | -76.3% (inactive)
26 | CC(C)C(NC(=O)c1ccco1)C(=O)NCC(c1ccco1)N1CCCCC1 (stereo not drawn) | 379 | -22% (inactive) | 6.7% (inactive) | 99 | 0% (inactive) | 97.7 | -0.588 (inactive) | -2.6e-05 (inactive) | 0.00507 (inactive) | 3.26% (inactive) | 14.7% (inactive)
27 | CN(C)c1ccc(NC(=O)c2cc3c(=O)n4ccccc4nc3n2C)cc1 | 216 | -10.7% (inactive) | 4.4% (inactive) | 89 | 52.4% (inactive) | 68.8 | -0.572 (inactive) | -3.5e-05 (inactive) | 0.00472 (inactive) | 1.6% (inactive) | -86.3% (inactive)
28 | CC1CCCN(S(=O)(=O)c2coc(C(N)=O)c2)C1 (stereo not drawn) | 697 | -0.6% (inactive) | -15.4% (inactive) | 111 | 1.5% (inactive) | 95.6 | -0.6 (inactive) | -2.8e-05 (inactive) | 0.00651 (inactive) | 1.83% (inactive) | 25.1% (inactive)
